# Results filed as inconclusive are left out. Calls of active or inactive are those of the source. How the source made its calls, unless noted: active means hit-call score of the fitted dose curve at least 0.9, where 1 is the maximum; inconclusive means response in the unintended direction; inactive means score below 0.9.
# Columns and labels:
# [1] = Tanguay_ZF_120hpf_YSE_legacy: (Legacy) Oregon State University Tanguay Lab 120 Hour Post-fertilization zebrafish Assay for Yolk Sac Edema (AID 2283634);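 on AC50: actives raise the incidence of yolk sac edema above the DMSO baseline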
# Summary of the method: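 Tropical 5D wild-type embryos, dechorionated with pronase at 4 hpf, were exposed singly from 6 hpf to 120 hpf under static, sealed, dark conditions at 28C with 0.64% DMSO final. Yolk sac edema was scored present/absent by brightfield microscopy.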
# [2] = Tanguay_ZF_120hpf_AXIS_legacy: (Legacy) Oregon State University Tanguay Lab 120 Hour Post-fertilization zebrafish Assay for Body Axis Malformation (AID 2283635)
# Summary of the method: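 Tropical 5D wild-type zebrafish embryos, dechorionated with pronase at 4 hpf, were placed singly in wells at 6 hpf and exposed statically to test chemical (0.64% DMSO final) at 28C until 120 hpf, then scored by brightfield for body axis defects.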
# [3] = Tanguay_ZF_120hpf_BRAI_legacy: (Legacy) Oregon State University Tanguay Lab 120 Hour Post-fertilization zebrafish Assay for Brain Malformation (AID 2283641)
# Summary of the method: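 Tropical 5D wild-type zebrafish embryos were exposed statically in sealed, foil-covered plates at 28C until 120 hpf, with 0.64% (vol/vol) final DMSO. Brain malformation was scored present/absent by brightfield microscopy, relative to DMSO baseline.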
# [4] = Tanguay_ZF_120hpf_PFIN_legacy: (Legacy) Oregon State University Tanguay Lab 120 Hour Post-fertilization zebrafish Assay for Pectoral Fin Malformation (AID 2283648);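 further: each larva judged yes or no for fin defect by brightfield with dead larvae skipped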
# Summary of the method: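 Dechorionated Tropical 5D wild-type zebrafish embryos, one per well, statically exposed from 6 to 120 hpf at 28C with 0.64% DMSO final. Pectoral fin malformation scored present/absent by brightfield at 120 hpf; not scored in dead embryos.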
# [5] = Tanguay_ZF_120hpf_CFIN_legacy: (Legacy) Oregon State University Tanguay Lab 120 Hour Post-fertilization zebrafish Assay for Caudal Fin Malformation (AID 2283649)
# Summary of the method: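 Tropical 5D wild-type embryos, dechorionated with pronase at 4 hpf, were placed singly in wells at 6 hpf and statically exposed to compound at 28C until 120 hpf (0.64% DMSO). Caudal fin malformation was scored present/absent by brightfield microscopy.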
# [6] = Tanguay_ZF_120hpf_CIRC_legacy: (Legacy) Oregon State University Tanguay Lab 120 Hour Post-fertilization zebrafish Assay for Circulatory Malformation (AID 2283651)
# Summary of the method: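 Tropical 5D wild-type embryos, dechorionated with pronase at 4 hpf, were placed singly in wells at 6 hpf and exposed statically at 28C to 120 hpf (0.64% DMSO final). Circulatory malformation was scored present/absent by brightfield microscopy.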
# [7] = Tanguay_ZF_120hpf_TRUN_legacy: (Legacy) Oregon State University Tanguay Lab 120 Hour Post-fertilization zebrafish Assay for Truncated Body (AID 2283655)
# Summary of the method: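 Tropical 5D wild-type embryos, dechorionated with pronase at 4 hpf, were placed singly in wells at 6 hpf and statically exposed at 28C until 120 hpf, final DMSO 0.64%. Truncated body was scored present/absent by brightfield microscopy.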
# [8] = Tanguay_ZF_120hpf_NC_legacy: (Legacy) Oregon State University Tanguay Lab 120 Hour Post-fertilization zebrafish Assay for Notochord and Tail Malformation (AID 2283656)
# Summary of the method: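 Dechorionated 5D zebrafish, 1/well from 6 hpf; static exposure to 120 hpf, 28C, sealed, dark; final DMSO 0.64% v/v. NC scored binary (present/absent); dead embryos not scored. Fit vs DMSO baseline, gain direction.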
# [9] = Tanguay_ZF_120hpf_EYE_legacy: (Legacy) Oregon State University Tanguay Lab 120 Hour Post-fertilization zebrafish Assay for Eye Malformation (AID 2283636);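 further: binary presence or absence of eye malformation scored by brightfield in 120 hpf larvae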
# Summary of the method: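 Dechorionated Tropical 5D zebrafish embryos, one per well from 6 hpf, static exposure to 120 hpf at 28C, 0.64% DMSO. Eye malformation scored present/absent by brightfield; dead embryos not scored.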
# [10] = Tanguay_ZF_120hpf_SNOU_legacy: (Legacy) Oregon State University Tanguay Lab 120 Hour Post-fertilization zebrafish Assay for Snout Malformation (AID 2283637)
# Summary of the method: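 Dechorionated tropical 5D wild-type zebrafish embryos exposed statically from 6 to 120 hpf at 28C, one per well, in 0.64% DMSO. Snout malformation scored as present/absent by brightfield at 120 hpf; dead embryos not scored.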
# [11] = Tanguay_ZF_120hpf_OTIC_legacy: (Legacy) Oregon State University Tanguay Lab 120 Hour Post-fertilization zebrafish Assay for Otic Vesicle Malformation (AID 2283639)
# Summary of the method: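 Tropical 5D wild-type zebrafish embryos were exposed statically in sealed, foil-covered plates at 28C until 120 hpf, with 0.64% (vol/vol) DMSO final. Otic vesicle malformation was scored present/absent by brightfield microscopy, with DMSO as baseline.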
# [12] = Tanguay_ZF_120hpf_PE_legacy: (Legacy) Oregon State University Tanguay Lab 120 Hour Post-fertilization zebrafish Assay for Pericardial Edema (AID 2283640);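 on AC50: potency for increased incidence of pericardial edema versus DMSO baseline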
# Summary of the method: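 Tropical 5D wild-type zebrafish embryos were exposed statically to 120 hpf at 28C, sealed and foil-covered, in 0.64% DMSO final. Pericardial edema was scored present/absent by brightfield microscopy; dead embryos were not scored.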
# [13] = Tanguay_ZF_120hpf_SOMI_legacy: (Legacy) Oregon State University Tanguay Lab 120 Hour Post-fertilization zebrafish Assay for Somite Malformation (AID 2283647)
# Summary of the method: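 Tropical 5D wild-type zebrafish embryos, dechorionated with pronase at 4 hpf, were placed singly at 6 hpf and statically exposed until 120 hpf at 28C in 0.64% DMSO. Somite malformation was scored present/absent by brightfield microscopy versus DMSO.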
# [14] = Tanguay_ZF_120hpf_JAW_legacy: (Legacy) Oregon State University Tanguay Lab 120 Hour Post-fertilization zebrafish Assay for Jaw Malformation (AID 2283638);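 on AC50: active means more embryos with jaw malformation than DMSO controls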
# Summary of the method: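 Tropical 5D wild-type embryos, dechorionated with pronase at 4 hpf, were placed singly per well at 6 hpf and statically exposed at 28C until 120 hpf (0.64% DMSO final). Jaw malformation scored as present/absent by brightfield microscopy at 120 hpf, analyzed relative to DMSO.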
# [15] = read-out: kallikrein-3 (KLK3), KLK3 (gene 354); assay: LTEA_HepaRG_KLK3: Life Technologies and Expression Analysis (LTEA) Assay for kallikrein-3 (KLK3) using HepaRG (AID 2283652; active means hit-call score of the fitted dose curve at least 0.9, where 1 is the maximum; inactive means score below 0.9); details: mRNA level, 48 h; actives raise or lower the signal
# Summary of the method: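 Differentiated human HepaRG cells in serum-free induction medium exposed 48 h in duplicate, eight-point half-log series from 100 uM in 0.5% DMSO. KLK3 mRNA by qRT-PCR, normalised to ACTB, GAPDH, POLR2A; bidirectional fit versus DMSO.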
# [16] = read-out: solute carrier (SLC22A6), SLC22A6 (gene 9356); assay: LTEA_HepaRG_SLC22A6: Life Technologies and Expression Analysis (LTEA) Assay for solute carrier (SLC22A6) using HepaRG (AID 2283653; active means hit-call score of the fitted dose curve at least 0.9, where 1 is the maximum; inactive means score below 0.9); details: mRNA level, 48 h; actives raise or lower the signal
# Summary of the method: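 Differentiated human HepaRG cells were exposed for 48 h in serum-free induction medium to eight concentrations (top 100 uM, half-log steps, 0.5% DMSO), in duplicate. SLC22A6 mRNA was quantified by qRT-PCR, normalised to ACTB, GAPDH and POLR2A, and fitted bidirectionally against DMSO.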
# [17] = Tanguay_ZF_120hpf_SWIM_legacy: (Legacy) Oregon State University Tanguay Lab 120 Hour Post-fertilization zebrafish Assay for Swim Bladder Malformation (AID 2283654);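 further: swim bladder malformation in each larva scored yes or no under brightfield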
# Summary of the method: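 Dechorionated wild-type Tropical 5D zebrafish embryos, one per well from 6 hpf, were statically exposed at 28C until 120 hpf in 0.64% DMSO. Swim bladder malformation scored as present/absent by brightfield microscopy; not scored in dead larvae.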
# [18] = read-out: solute carrier (SLC10A1), SLC10A1 (gene 6554); assay: LTEA_HepaRG_SLC10A1: Life Technologies and Expression Analysis (LTEA) Assay for solute carrier (SLC10A1) using HepaRG (AID 2283657; active means hit-call score of the fitted dose curve at least 0.9, where 1 is the maximum; inactive means score below 0.9); details: mRNA level, 48 h; actives raise or lower the signal
# Summary of the method: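 HepaRG cells (single lot) exposed 48 h in serum-free induction medium, 8-point half-log series from 100 uM top in 0.5% DMSO, duplicate. SLC10A1 mRNA by qRT-PCR normalised to ACTB, GAPDH, POLR2A; bidirectional fit versus DMSO.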
# [19] = read-out: matrix metalloproteinase-1 (MMP1), MMP1 (gene 4312); assay: LTEA_HepaRG_MMP1: Life Technologies and Expression Analysis (LTEA) Assay for matrix metalloproteinase-1 (MMP1) using HepaRG (AID 2283658; active means hit-call score of the fitted dose curve at least 0.9, where 1 is the maximum; inactive means score below 0.9); details: mRNA level, 48 h; actives raise or lower the signal
# Summary of the method: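 Differentiated HepaRG cells, plated 48 h then switched to serum-free induction medium, were exposed in duplicate for 48 h to eight half-log concentrations up to 100 uM in 0.5% DMSO; MMP1 mRNA measured by qRT-PCR, normalized to ACTB, GAPDH, POLR2A.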
# [20] = Tanguay_ZF_120hpf_PIG_legacy: (Legacy) Oregon State University Tanguay Lab 120 Hour Post-fertilization zebrafish Assay for Pigmentation Malformation (AID 2283650)
# Summary of the method: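 Dechorionated Tropical 5D wild-type embryos, one per well from 6 hpf, statically exposed at 28C in the dark until 120 hpf, 0.64% DMSO final. Pigmentation scored present/absent by brightfield microscopy; dead embryos not scored; fitted versus DMSO.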
smiles,measurement,setting,value
c1ccc2c(c1)-c1cccc3cccc-2c13,outcome,[1],inactive
same,outcome,[2],inactive
same,outcome,[3],inactive
same,outcome,[4],inactive
same,outcome,[5],inactive
same,outcome,[6],inactive
same,outcome,[7],inactive
same,outcome,[8],inactive
c1ccc(NNc2ccccc2)cc1,outcome,[1],inactive
same,outcome,[9],inactive
same,outcome,[10],inactive
same,outcome,[11],inactive
same,outcome,[12],inactive
same,outcome,[3],inactive
same,outcome,[13],inactive
same,outcome,[5],inactive
same,outcome,[6],inactive
same,outcome,[7],inactive
same,outcome,[8],inactive
Cc1ccc([N+](=O)[O-])cc1,outcome,[1],inactive
same,outcome,[9],inactive
same,outcome,[10],inactive
same,outcome,[14],inactive
same,outcome,[11],inactive
same,outcome,[12],inactive
same,outcome,[3],inactive
same,outcome,[13],inactive
same,outcome,[4],inactive
same,outcome,[5],inactive
same,outcome,[6],inactive
same,outcome,[15],inactive
same,outcome,[16],inactive
same,outcome,[17],inactive
same,outcome,[7],inactive
same,outcome,[8],inactive
same,outcome,[18],inactive
same,outcome,[19],inactive
CC(C)(C)OOC(=O)c1ccccc1,outcome,[1],inactive
same,outcome,[2],inactive
same,outcome,[9],inactive
same,outcome,[14],inactive
same,outcome,[11],inactive
same,outcome,[12],inactive
same,outcome,[3],inactive
same,outcome,[13],inactive
same,outcome,[4],inactive
same,outcome,[5],inactive
same,outcome,[20],inactive
same,outcome,[6],inactive
same,outcome,[17],inactive
same,outcome,[7],inactive
O=C(O)C1C2CCC(O2)C1C(=O)O (configuration not stated),outcome,[1],inactive
same,outcome,[2],inactive
same,outcome,[9],inactive
same,outcome,[10],inactive
same,outcome,[14],inactive
same,outcome,[12],inactive
same,outcome,[13],inactive
same,outcome,[4],inactive
same,outcome,[5],inactive
same,outcome,[6],inactive
same,outcome,[17],inactive
same,outcome,[8],inactive
Cc1ccc(N)cc1,outcome,[1],inactive
same,outcome,[9],inactive
same,outcome,[10],inactive
same,outcome,[14],inactive
same,outcome,[11],inactive
same,outcome,[12],inactive
same,outcome,[13],inactive
same,outcome,[4],inactive
same,outcome,[5],inactive
same,outcome,[6],inactive
same,outcome,[17],inactive
same,outcome,[7],inactive
same,outcome,[8],inactive
CC(C)(C)OOC(C)(C)CCC(C)(C)OOC(C)(C)C,outcome,[1],inactive
same,outcome,[9],inactive
same,outcome,[10],inactive
same,outcome,[14],inactive
same,outcome,[12],inactive
same,outcome,[3],inactive
same,outcome,[4],inactive
same,outcome,[5],inactive
same,outcome,[6],inactive
same,outcome,[17],inactive
same,outcome,[7],inactive
same,outcome,[8],inactive
N#CC(Br)Br,outcome,[2],inactive
same,outcome,[10],inactive
same,outcome,[14],inactive
same,outcome,[11],inactive
same,outcome,[12],inactive
same,outcome,[13],inactive
same,outcome,[4],inactive
same,outcome,[5],inactive
same,outcome,[6],inactive
same,outcome,[17],inactive
same,outcome,[7],inactive
same,outcome,[8],inactive
C[C@]12C=CC3=C4CCC(=O)C=C4CC[C@H]3[C@@H]1CC[C@@H]2O,AC50,[1],48.8 µM (active)
same,AC50,[9],27.1 µM (active)
same,AC50,[10],43.3 µM (active)
same,AC50,[14],30.5 µM (active)
same,outcome,[11],inactive
same,AC50,[12],29.9 µM (active)
same,outcome,[13],inactive
same,outcome,[4],inactive
same,outcome,[5],inactive
same,outcome,[6],inactive
same,outcome,[16],inactive
same,outcome,[17],inactive
same,outcome,[7],inactive
same,outcome,[8],inactive
same,AC50,[18],16.1 µM (active)
same,outcome,[19],inactive
C=CCc1ccc2c(c1)OCO2,outcome,[1],inactive
same,outcome,[2],inactive
same,outcome,[9],inactive
same,outcome,[10],inactive
same,outcome,[14],inactive
same,outcome,[12],inactive
same,outcome,[13],inactive
same,outcome,[4],inactive
same,outcome,[5],inactive
same,outcome,[17],inactive
same,outcome,[7],inactive
same,outcome,[8],inactive
[As]#[In],outcome,[1],inactive
same,outcome,[2],inactive
same,outcome,[10],inactive
same,outcome,[14],inactive
same,outcome,[11],inactive
same,outcome,[12],inactive
same,outcome,[13],inactive
same,outcome,[4],inactive
same,outcome,[5],inactive
same,outcome,[20],inactive
same,outcome,[6],inactive
same,outcome,[17],inactive
same,outcome,[7],inactive
same,outcome,[8],inactive
Clc1ccc(Cl)c(Cl)c1,outcome,[1],inactive
same,outcome,[2],inactive
same,outcome,[9],inactive
same,outcome,[14],inactive
same,outcome,[12],inactive
same,outcome,[13],inactive
same,outcome,[4],inactive
same,outcome,[5],inactive
same,outcome,[20],inactive
same,outcome,[6],inactive
same,outcome,[17],inactive
same,outcome,[8],inactive
Brc1ccc(Oc2ccccc2)cc1,outcome,[1],inactive
same,outcome,[2],inactive
same,outcome,[9],inactive
same,outcome,[14],inactive
same,outcome,[11],inactive
same,outcome,[13],inactive
same,outcome,[4],inactive
same,outcome,[5],inactive
same,outcome,[20],inactive
same,outcome,[6],inactive
same,outcome,[17],inactive
same,outcome,[7],inactive
same,outcome,[8],inactive
